# Results published in PubChem BioAssay AID488969 (Vanderbilt High Throughput Screening Facility, 2010).
# Whole data set: some 110,000 compounds, median “z-score” near -0.1, cut for the highest 2% near 2. Only a selection was taken, and the highest values are over-represented in it overall. Calls of active or inactive are those of the source.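 How the source made its calls: active means z-score in the third read window above 3 or below -3; inactive means the rest.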
# Biological target: Metabotropic glutamate receptor 8 (Rattus norvegicus) (UniProt P70579)
# Assay: mGluR8 Gi/Go-coupled signaling modulation – cell-based, rat, thallium flux, HTS, primary screen (AID 488969)
# Conditions: HEK293 rat mGluR8, GIRK (G protein-gated inwardly rectifying potassium channel) thallium flux, FluoZin2; at 10 µM; stronger effect = higher value; submaximal glutamate (EC20) added with thallium
# Chain of Metabotropic glutamate receptor 8 (Rattus norvegicus) (P70579 whole entry, looked up): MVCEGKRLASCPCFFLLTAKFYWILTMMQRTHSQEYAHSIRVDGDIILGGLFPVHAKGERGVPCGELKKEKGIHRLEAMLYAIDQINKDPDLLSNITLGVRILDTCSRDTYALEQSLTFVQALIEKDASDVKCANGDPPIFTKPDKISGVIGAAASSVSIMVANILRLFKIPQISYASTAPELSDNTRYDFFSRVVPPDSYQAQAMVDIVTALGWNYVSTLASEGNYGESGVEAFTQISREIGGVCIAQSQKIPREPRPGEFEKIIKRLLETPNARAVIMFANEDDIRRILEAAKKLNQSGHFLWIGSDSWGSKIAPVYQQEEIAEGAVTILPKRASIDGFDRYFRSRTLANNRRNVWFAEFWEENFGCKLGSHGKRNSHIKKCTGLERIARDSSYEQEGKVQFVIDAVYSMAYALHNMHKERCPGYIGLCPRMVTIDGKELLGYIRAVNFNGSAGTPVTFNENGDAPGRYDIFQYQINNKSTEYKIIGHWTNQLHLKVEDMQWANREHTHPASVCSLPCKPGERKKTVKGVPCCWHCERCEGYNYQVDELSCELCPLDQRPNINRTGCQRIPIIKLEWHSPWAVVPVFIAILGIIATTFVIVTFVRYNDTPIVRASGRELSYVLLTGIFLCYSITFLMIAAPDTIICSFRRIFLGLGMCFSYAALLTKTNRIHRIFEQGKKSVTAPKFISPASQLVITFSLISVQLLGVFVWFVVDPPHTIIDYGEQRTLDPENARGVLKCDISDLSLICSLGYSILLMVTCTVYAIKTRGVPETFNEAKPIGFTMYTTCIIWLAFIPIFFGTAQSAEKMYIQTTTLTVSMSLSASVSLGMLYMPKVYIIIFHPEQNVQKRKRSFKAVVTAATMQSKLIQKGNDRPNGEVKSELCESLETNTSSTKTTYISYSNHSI
row,SMILES,z-score
1,CSc1nc2ccccc2cc1/C=C(\C#N)c1ccccc1,0.0152
2,Cc1ccc(C(=O)COc2ccccc2-c2ccccc2)cc1,-0.229
3,CCOC(=O)N1CCN(C(=O)CSc2ncnc3ccccc23)CC1,3.04 (active)
4,Cc1nn(-c2ccccc2)c(C)c1/C=N/n1c(-c2ccc(Cl)cc2)n[nH]c1=S,0.338
5,O=C(CCSCc1ccc(Cl)cc1)NCCc1ccccc1,-0.0466
6,CC1(C)CC(=O)C2=C(C1)Nc1cc3c(cc1C2c1ccc2c(c1)OCO2)OCO3 (centres undefined),-0.639
7,Cc1cc(-c2n[nH]c(=S)n2CC(C)C)cs1,-0.405
8,Cn1cccc1CNC1CCCCC1,0.335
9,CC1(C)CC(=O)c2cnc(NC(=O)CCc3ccccc3)nc2C1,-0.267
10,Cc1nnn(C23CC4CC(CC(C4)C2)C3)n1,-0.708
11,CCN1CCN(C(=O)C2CCN(C(=O)c3cc4sccc4n3CC)CC2)CC1,2.56
12,CCn1nc2cc(C(=O)NCCc3cccs3)ccc2c1OC,-0.218
13,CCOCC(=O)Nc1nnc(C)s1,1.02
14,N#CC1=C(N)Oc2cc(O)c(C=Nc3ccccc3)cc2C1c1ccccc1 (centres undefined),-0.423
15,CC(C)C(=O)Nc1ccc(NC(=O)c2cc3ccccc3o2)cc1,-0.885
16,Cc1cccc(NC(=S)NNC(=O)Cc2ccccc2)c1,0.0541
17,CCN(CC)C(=O)NC(c1ccc(C)c(F)c1)C(Cl)(Cl)Cl (centres undefined),-0.501
18,CCc1cccc(NC(=O)CSC2=NS(=O)(=O)c3ccccc32)c1,3.52 (active)
19,O=C(CCCCCn1c(=S)[nH]c2ccccc2c1=O)N1CCOCC1,-0.155
20,CCC(C)N1CC(C(=O)O)CC1=O (centres undefined),-0.0459
21,Cn1c(N2CCOCC2)nc2c1c(=O)n(Cc1ccc(Cl)cc1)c(=O)n2C,-0.42
22,O=S(=O)(Nc1cc(Sc2cccc3cccnc23)c(O)c2ccccc12)c1ccc(F)cc1,5.2 (active)
23,CCOC(=O)C1=C(c2ccccc2)N=C2SCC(=O)N2C1c1cccc(OC)c1 (centres undefined),-0.311
24,COCc1cc(C)nc(Nc2ccc(C)cc2C)c1C#N,-0.225
25,COc1ccc(-c2nnc(Nc3nc4c(OC)cccc4s3)o2)cc1,17.1 (active)
26,O=c1c2ccccc2[nH]c(=S)n1CCN1CCN(Cc2ccccc2)CC1,7.91 (active)
27,O=C(CSc1cnc2ccccc2n1)NC1CCCC1,-0.494

row,SMILES,z-score
1,N#Cc1c(-c2ccc(C(F)(F)F)cc2)cc(-c2ccccc2)[nH]c1=S,1.24
2,COc1ccc(NC(=O)/C(Cl)=C(/Cl)S(=O)(=O)Cc2ccc(C)cc2)cn1,-0.418
3,CCOc1ccc(Nc2ncnc(N)n2)cc1,4.23 (active)
4,Cc1ccc(/C=N/c2sc3c(c2C#N)CCCCC3)o1,-0.0448
5,CSc1cccc(NC(=O)CN(c2cc(C)ccc2C)S(C)(=O)=O)c1,1.11
6,O=C(Nc1nnc(-c2ccccc2Cl)o1)c1ccc(S(=O)(=O)N2CCCCCC2)cc1,13.1 (active)
7,COc1ccc(-n2c(=O)[nH]cc(C(=O)Nc3ccccc3)c2=O)cc1,0.241
8,COc1ccc(C(C(=O)NC(C)(C)C)N(CC2CCCO2)C(=O)CCC(=O)Nc2cc(C)on2)cc1 (centres undefined),-0.202
9,O=C(N=Nc1c(O)n(Cc2ccccc2)c2ccccc12)c1ccc(O)cc1,-0.143
10,CCOC(=O)CSC1=Nc2ccccc2C2=NC(CC(=O)NCc3cccs3)C(=O)N12 (centres undefined),0.253
11,O=C(NC(=S)Nc1ccccc1)c1csnn1,12.4 (active)
12,CCN(CC)c1ccc2cc(-c3nnc(-c4ccncc4)o3)c(=O)oc2c1,-1.17
13,N#Cc1cnc(SCC(=O)c2ccccc2)nc1N,0.0176
14,O=S(=O)(c1ccc(Cl)cc1)N1CCN(C(=S)Nc2ccc(F)c(Cl)c2)CC1,0.862
15,Cn1cc(S(=O)(=O)CC(=O)Nc2ccc(Br)cc2)c2ccccc21,-0.0267
16,COC(=O)c1cc(OC)c(OC)cc1NC(=O)c1ccc(C)o1,-0.653
17,CS(=O)(=O)N(CC(=O)N1CCN(Cc2ccc3c(c2)OCO3)CC1)Cc1ccc(Cl)cc1,0.174
18,CC(=O)c1cc2c(cc1NC(=O)CN1CCCCC1C)OCO2 (centres undefined),-0.0192
19,Cc1cc(N2CCN(c3nc(N4CCOCC4)nc4ccccc34)CC2)c2ccccc2n1,0.213
20,O=C(CSc1nc2c(c(C(F)(F)F)n1)CCc1ccccc1-2)NCc1ccc(F)cc1,0.759
21,Cc1ccc(OCc2nc(-c3ccc(-n4cccc4)cc3)no2)cc1C,-0.0508
22,NC(=O)NC(=O)CSc1nc(C2CCCCC2)n(-c2ccccc2)n1,-0.264
23,CN1CCN(CCNC(=O)c2cc3c(=O)n(C)c4ccccc4c3n2C)CC1,0.327
24,COc1cccc(C(c2nnnn2CCc2ccccc2)N2CCN(c3ccccc3)CC2)c1OC (centres undefined),-0.689
25,CCn1c(NC(C)=O)nc2ccccc21,-0.0713
26,CCOC(=O)C1=C(CC)Nc2ccccc2N=C1NC(=O)Nc1ccc(Cl)c(Cl)c1,5.4 (active)
27,COC(=O)c1c(NS(=O)(=O)c2ccc3ccccc3c2)sc2c1CCCC2,0.384
